Records with an inconclusive call do not appear. A call without a number means that no potency is given here. Unmarked numbers belong to inactive results. Active and inactive are the calls of the source. The call rests on the fitted dose curve; in most records, active means well fitted activation curve with a large enough effect; inconclusive means small, poorly fitted or top-dose-only effect; inactive means no such curve, though single readings can be large or run the other way.
Potency means the concentration at half of the fitted maximal effect.

The assay in a line: qHTS assay for re-activators of p53 using a Luc reporter: Hit Validation. Further: nearly all actives have a fitted effect of over 75% in size. Particulars: p53-responsive luciferase reporter cells, luminescence, H1299 line expressing heat-sensitive Ala138Val p53; series mostly up to 46.1 µM. An outline of the steps: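 H1299 (p53-null) cells stably carrying p53-A138V and a BP100-luciferase reporter, 1000 cells/well, treated 24 h at 37 deg C. Compounds at several concentrations, 1:5 dilution; nocodazole control; luminescence read after 10 min with detection reagent.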
Background: In qHTS, concentration-response curves come from the screen itself.
Turning to `Cc1nn(-c2ccccc2)c(C)c1/C=N/Nc1nc2ccccc2[nH]1`, the Potency was 731 nM (active).

Regarding `CC1CCC(NC(=O)C2CCN(C(=O)Nc3ccccc3)CC2)CC1` (stereo not drawn), the Potency entry is “inactive”.

For the compound `Fc1ccccc1OCCSc1nnnn1-c1ccccc1`, the Potency is 820 nM (active).

On to `Cc1ccsc1/C=N/Nc1nc2ccccc2[nH]1`, for which the Potency was 1300 nM (active).

In the case of `c1ccc2sc(-c3ccc4c(c3)OCO4)nc2c1`, the Potency is 2310 nM (active).

With `Cc1c(/C(O)=C2/C(=O)C(=O)N(Cc3cccnc3)C2c2cccs2)cnn1-c1ccccc1` (stereo not drawn), the Potency was 8200 nM (active).

Turning to `O=C(CSc1nnc(-c2ccc(O)cc2)o1)Nc1ccc2c(c1)OCCO2`, the Potency is 8200 nM (active).

Regarding `COc1ccc2cnn(CCOc3ccccc3)c(=O)c2c1OC`, the Potency was 1030 nM (active).

Regarding `Cc1cc(Br)c(S(=O)(=O)NCCN2CCOCC2)cc1C`, the Potency entry is “inactive”.

For the compound `COc1ccc(C2SCCN2C(=S)Nc2ccc(Cl)cc2)cc1` (stereo not drawn), the Potency entry is “inactive”.

In the case of `COc1ccc([N+](=O)[O-])cc1NC(=O)C1CCCCC1C(=O)O` (stereo not drawn), the Potency result was “inactive”.

For `CN(NC1CC(=O)N(c2ccccc2)C1=O)c1ccccc1` (stereo not drawn), the Potency entry is “inactive”.

`CC(C)N1CCc2c(sc(NC(=S)NC(=O)c3ccccc3)c2C#N)C1`: the activation was 7.78% [at 9.22 µM].

For the compound `Cc1cc(C)nc(SCc2csc(-c3ccccc3)n2)n1`, the Potency was 13000 nM (active).

`COc1ccc2oc(C(=O)Nc3nnc(C)s3)c(C)c2c1`: the Potency is 1840 nM (active).

Turning to `O=C(Cn1cc2c(n1)CCCCC2)NC1CCCCCC1`, the Potency entry is “inactive”.

For the compound `O=C(NNC(=O)c1cc(-c2ccccc2)nn1-c1ccccc1)c1ccccc1`, the activation is 1.05% [at 9.22 µM].

For `CCc1ccc(N=c2c([N+](=O)[O-])nn(-c3ccccc3)n2O)cc1`, the Potency is 9200 nM (active).

Consider `COc1ccc(CC(=O)Nc2ccc(C(=O)Nc3ccccc3C(=O)O)cc2)cc1OC`, for which the Potency entry is “inactive”.

Regarding `N#C/C(=C/c1ccccc1[N+](=O)[O-])c1nc(C2CC2)cs1`, the Potency is 5800 nM (active).

Consider `O=C(Cc1ccccc1)Nc1ccc(NC(=O)c2cccnc2)cc1`, for which the Potency entry was “inactive”.

For the compound `O=C(c1cccc(Br)c1)c1coc2ccc(O)cc12`, the Potency is 23100 nM (active).

Consider `O=C(O)CCCC(=O)NCCc1ccncc1`, for which the Potency entry was “inactive”.

Consider `COc1ccccc1NS(=O)(=O)c1ccc(C(=O)Nc2ncccc2O)cc1`, for which the Potency result was “inactive”.

Take `Cc1cc(NC(c2cccnc2)c2ccc3cccnc3c2O)no1` (stereo not drawn): the Potency result was “inactive”.

For the compound `CCn1c(=N)n(CCOc2ccc(OC)cc2)c2ccccc21`, the Potency result is “inactive”.

For `O=C(CCS(=O)(=O)c1ccccc1)Nc1nc2c(s1)CCCC2`, the Potency result is “inactive”.

On to `COc1ccc(C(=O)NC2CCc3ccccc32)cc1OC1CCN(C(C)C)CC1` (stereo not drawn), for which the Potency result is “inactive”.

On to `Cc1nn(-c2ccccc2)c(N)c1Sc1ccc([N+](=O)[O-])cc1`, for which the Potency entry was “inactive”.

In the case of `c1ccc(-c2cn3nc(-c4ccccc4)cnc3n2)cc1`, the Potency was 920 nM (active).

Turning to `O=C(CCC1CCCC1)Nc1ccc(Br)cn1`, the Potency was 11600 nM (active).

In the case of `Cc1ccc(/C=C(\C#N)C(=O)NCC2CCCO2)o1` (stereo not drawn), the Potency entry was “inactive”.

With `Clc1ccc(OCc2nc(-c3ccccn3)no2)c(Br)c1`, the Potency is 1030 nM (active).

`O=C(O)C1CC(=O)N(c2ccc(Br)cc2)C1` (stereo not drawn): the Potency result was “inactive”.

In the case of `Cc1cccc2nc(CSC(=N)N)c(Br)n12`, the activation is 3.7% [at 9.22 µM].

On to `Cc1ccc(NC(=O)CCN2C(=O)c3cccc([N+](=O)[O-])c3C2=O)c(Br)c1`, for which the Potency entry is “inactive”.

Turning to `CC(=O)N1CCN(C(=O)COC(=O)COc2c(C)cc(C)cc2C)CC1`, the Potency entry was “inactive”.

For the compound `CCOC(=O)c1c(NC(=O)C2COc3ccccc3O2)sc2c1CCN(Cc1ccccc1)C2` (stereo not drawn), the Potency result was “inactive”.
